Results from the OligoGym collection.

molecular target: SLC29A3; experiment: pooled miR-30 sensor sort-seq; sequence = guide strand; settings: shRNA
Note: reference of the scale not given here.

Sequence | sensor-assay potency score (higher = more potent)
TTGACATGTTGTAAACAGGAAC | -1.02
TATTTCTTCTTCAACTGTCTCA | 0.0304
TTTGAACATCCAGTACTCCTTG | 0.313

molecular target: SLC2A14; experiment: as above; settings: shRNA

Sequence | sensor-assay potency score (higher = more potent)
TAAATAGTAAGCAGCAGAGGGG | -1.17
TCCCAGATCTATCTGCACCGTG | -0.88
TTACACAGTCCCATAAGGCAGC | -0.403
TAGTGATTCTTTAATAACAAAG | -1.67
TCAGCATTTCAACTGACTCAGC | -0.914
TTAACAAAGAGTCCGACGGAAA | -1.6
TTATGATCGTCTCAGGAGCATT | -1.97
TGATTCTTTAATAACAAAGAAA | -1.69
AATTCCAATAACTATGCCCAGC | -1.73
ATAAATTCCTTTATGATCGTCT | 0.823
TTCGTGAGCAGCACCTCAGAGG | -0.817
TTTATGATCGTCTCAGGAGCAT | -0.333

molecular target: SLC2A3; experiment: as above; settings: shRNA

Sequence | sensor-assay potency score (higher = more potent)
TAGGATAGCAGGAAGGATGGTA | 0.643
TTACACAGTCCCATAAAGCAGC | -0.688
TTATGATCTTCTCAGGAGCATT | -1.71
TTCCAGATCTATCTGCACCGTG | 0.283
TTCTTTTCTGTTAATGAGCAAA | -1.47
TAGCTACTTTACACAGTCCCAT | -0.496
TTTGAAGAAGGTAAAAGCCAAG | -1.07
TCTGCTTAGCATTCTCCTCTTC | 0.0393
TTGTAGGATAGCAGGAAGGATG | -1.65
TTGACGAAGAGTCCGACGGAAA | -1.44
TTATCCTTTAATAACAAAGAAA | -1.62
TTAGCTACTTTACACAGTCCCA | -1.12

molecular target: SLC2A7; experiment: as above; settings: shRNA

Sequence | sensor-assay potency score (higher = more potent)
TTTCTCTTGGCAAAAATGCGGT | -0.876
TTCATCTCCTTTCTGAATCAGG | -0.693
TTCTGAATCAGGGAGTAGCGGG | -1.43
TCTGCCGCAGCTATCAACCAGC | -0.668
TTGAAGACCTTGTGCGGCGTGT | -0.139
TTACATATTGGGAGTGAGCGGC | -0.256
TAGTTGATCGCATTGATGCCCG | -0.411
TTTCGTTGTAAAATGACTTGAA | 0.429
TAAATCGCAGTGAGGAGGCAGA | -0.695
TGACTTGAAGACCTTGTGCGGC | -0.691
TAGTAGTTGATCGCATTGATGC | -1.14
TTTATCTCCACAAATGTTTTGC | 0.129
